Test results as given in PubChem BioAssay AID1117319 (Southern Research Institute, 2015).
Among all 260,000 compounds or so, about 1,500 (0.58%) were called active. Roughly 5% stayed inconclusive and do not appear here.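 Rule for the calls: active = inhibition above a set limit at one or more doses, reproduced on every date tested; inconclusive = results disagree between test dates, or hit never tested in dose response; inactive = the rest.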 Only a sample is shown. Entries with a potency or affinity are not part of this list.

What follows are compounds tested against Virion infectivity factor (Human immunodeficiency virus type 1 group M subtype B (isolate BH10)) + Virion infectivity factor (Human immunodeficiency virus type 1 group M subtype B (isolate BRU/LAI)) + Virion infectivity factor (Human immunodeficiency virus type 1 group M subtype B (isolate PCV12)) + Virion infectivity factor (Human immunodeficiency virus type 1 group M subtype B (isolate HXB2)) + DNA dC->dU-editing enzyme APOBEC-3G (Homo sapiens) (UniProt P69720+P69721+P69722+P69723+Q9HC16) (assay: inhibitors of Vif binding to APOBEC3G peptide, primary screen, biochemical, TR-FRET, GST-Vif 1-94, biotin-A3G peptide, dose response retest (AID 1117319;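 note: Vif residues 1-94 fused to GST binding biotinylated APOBEC3G peptide 110-148; 0% = full assay without inhibitor and 100% = GST in place of GST-Vif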)). Conditions: active compounds read high.

inhibition, inactive:
O=c1c2cc(N3CCOCC3)ccc2[nH]c(=S)n1Cc1ccc(Cl)cc1 -2.52%
O=c1c2cc(N3CCOCC3)ccc2[nH]c(=S)n1Cc1ccccc1Cl -15.9%
CCCCn1c(=S)[nH]c2ccc(N3CCOCC3)cc2c1=O -3.86%
O=c1c2cc(N3CCOCC3)ccc2[nH]c(=S)n1CCN1CCCC1 12.5%
CN(C)C(CNS(=O)(=O)c1ccc(F)cc1)c1cccnc1 (centres undefined) -1.58%
CN(C)S(=O)(=O)c1ccc(Cl)c(C(=O)NNC(=O)c2ccc3c(c2)OCO3)c1 -8.17%
Cc1ccsc1C(=O)NC(C)c1ccc2c(c1)OCO2 (centres undefined) 0.99%
CCSc1nnc(Nc2ccc(C)cc2)s1 1.17%
CC(C)C12CN3CC(C(C)C)(CN(C1)C3c1ccc3c(c1)OCO3)C2=O (centres undefined) 2.83%
Cc1ccc2oc(-c3ccc(NC(=O)c4ccncc4)cc3O)nc2c1 -2%
O=C(COC(=O)c1ccc(S(=O)(=O)C(F)F)cc1)Nc1cccnc1Cl 10.1%
Cc1cc(C)n2nc(SCC(=O)N3CCC(C(=O)O)CC3)nc2n1 0.2%
Cc1cccc(OCc2nnc(NC(=O)Cc3cccs3)s2)c1 -15.6%
Clc1ccccc1Oc1cnc2ccccc2n1 31.7%
O=c1c(OC2OC(CO)C(O)C(O)C2O)c(-c2ccc(O)c(O)c2)oc2cc(O)cc(O)c12 (centres undefined) -4.71%
COc1ccc(-c2oc3c(CC=C(C)C)c(O[C@@H]4O[C@H](CO)[C@@H](O)[C@H](O)[C@H]4O)cc(O)c3c(=O)c2O[C@@H]2O[C@@H](C)[C@H](O)[C@@H](O)[C@H]2O)cc1 0.27%
O=c1c(O[C@@H]2O[C@H](CO)[C@@H](O)[C@H](O)[C@H]2O)c(-c2ccc(O)c(O)c2)oc2cc(O)cc(O)c12 -5.92%
C[C@@H]1O[C@@H](OC[C@H]2O[C@@H](Oc3c(-c4ccc(O)c(O)c4)oc4cc(O)cc(O)c4c3=O)[C@H](O)[C@@H](O)[C@@H]2O)[C@H](O)[C@H](O)[C@H]1O -12%
CN(C)C(CNC(=O)CCc1c[nH]c2ccccc12)c1ccccc1 (centres undefined) 0.02%
O=C(COC(=O)C1CCN(S(=O)(=O)c2cccs2)CC1)Nc1ccccc1 -2.54%
CCN(Cc1ccccc1)C(=O)Cn1c(C(C)O)nc2ccccc21 (centres undefined) -14.7%
CC(=O)OC1C(OC(C)=O)C2C(C)CC3OC(=O)C(C)C3CC2(C)C1OC(C)=O (centres undefined) 1.67%
COc1ccc(C(OCC(O)CNCCc2ccc(S(N)(=O)=O)cc2)c2ccc(OC)cc2)cc1 (centres undefined) -0.36%
CC(=O)c1ccc(-n2c(CCC(=O)O)ccc2-c2cccs2)cc1 7.93%
Cc1ccc(-n2c(CCC(=O)O)ccc2-c2cccs2)cc1 9.93%
Cc1c(C(=O)Nc2ccccc2-c2ccccc2)cccc1[N+](=O)[O-] 22.9%
Cc1ccccc1CNC(=O)c1ccc(Cl)c([N+](=O)[O-])c1 3.74%
Cc1nn(C)cc1CNC(=O)c1cccc(Cl)c1 0.88%
COCC(C)OC(=O)c1c(N)n(-c2ccc(OC)c(OC)c2)c2nc3ccccc3nc12 (centres undefined) 7.95%
COc1cc(/C=C/C(=O)OCC(=O)Nc2ccc3c(c2)OCCO3)ccc1OCC#N -0.31%
N#CC1=C2C=Cc3ccccc3N2CCCC1=O 6.87%
Cc1ccc(C)c(-n2c(Cc3cc(=O)[nH]c(=O)[nH]3)nnc2SC(C)C)c1 71.3%
COC(=O)C(C)Sc1nnc(Cc2cc(=O)[nH]c(=O)[nH]2)n1-c1ccc(OC)cc1 (centres undefined) 7.85%
Cn1c(=O)c2c(nc(CN3CCN(C(=O)c4ccco4)CC3)n2Cc2cccc(Cl)c2)n(C)c1=O 7.79%
COc1ccccc1OCC(=O)N1CCCC(Nc2cccc(F)c2)C1 (centres undefined) -1.81%
COCC(=O)n1nc(-c2ccccc2)nc1NCc1ccc(N(C)C)cc1 -5.23%
Cc1cc(C)n(CC(=O)N2CCc3ccccc32)c(=O)c1C#N -19.3%
O=C1OC2(c3ccccc31)c1ccccc1-c1ccccc12 -7.13%
Cc1cc(O)ccc1C1(c2ccc(O)cc2C)OC(=O)c2ccccc21 -0.95%
Cc1cccc(NC(=O)CN2CCN(C(=O)c3oc4c(Cl)cccc4c3C)CC2)c1C -10%
Cc1cccc(Nc2nc(N)c([N+](=O)[O-])c(N3CC(C)OC(C)C3)n2)c1 (centres undefined) -1.71%
COC(Cc1n[nH]c(=S)n1-c1ccc(Cl)cc1)OC -7.57%
COC(Cc1nnc(SC)n1-c1ccccc1)OC 6.71%
Cc1ccc(C2N(c3ccccc3)C(=S)N3CCCN23)cc1 (centres undefined) 19.3%
O=S(=O)(O)c1ccc(O)c2cc(Nc3ccccc3)ccc12 -8.31%
O=C(O)c1cc2cc(S(=O)(=O)O)ccc2cc1O 26.7%
O=C(O)c1cc(NS(=O)(=O)c2ccc3ccccc3c2)ccc1O -12.2%
O=C(O)c1cc(S(=O)(=O)O)cc(Nc2c3ccccc3nc3ccccc23)c1O 5.42%
COc1ccccc1Nc1ccc2c(O)cc(S(=O)(=O)O)cc2c1 15.2%
Nc1ccc(C(=O)Nc2ccc3c(O)cc(S(=O)(=O)O)cc3c2)cc1 29.1%
CC(=O)Nc1ccc2c(O)cc(S(=O)(=O)O)cc2c1 19.9%
Nc1ccc(C(=O)Nc2ccc3cc(S(=O)(=O)O)ccc3c2)cc1 7.06%
COc1ccccc1CNC(=O)CNC(=O)Cn1cnc2ccccc2c1=O 8.94%
COC(=O)c1c(NC(=O)C2(C)Cc3ccccc3C(=O)O2)sc2c1CCCC2 (centres undefined) 20.6%
O=C(Nc1nnc(Cc2ccccc2)s1)C1CCC1 6.12%
NC(=O)CN(N=Nc1cccc([N+](=O)[O-])c1)c1cccc([N+](=O)[O-])c1 10.3%
COc1ccccc1C(=O)NC(CCSC)C(=O)NNC(=O)c1ccc(F)cc1 (centres undefined) -6.52%
CCCN(C(=O)c1cc(S(=O)(=O)N(C)c2ccc(OCC)cc2)ccc1C)C1CCS(=O)(=O)C1 (centres undefined) 2.41%
Cc1nnc(SCC(=O)Nc2ccccc2)n1CCc1ccccc1 -1.11%
CC1(C)CC(NS(=O)(=O)c2ccccc2)CC(C)(C)N1 13.5%
CC1(C)CC(NC(=O)C(c2ccccc2)c2ccccc2)CC(C)(C)N1 -4.99%
CC(C)(C)c1cc(NC(=O)CCSc2nnc3ccccn23)cc(C(C)(C)C)c1 -5.51%
O=C1CCCC/C1=C/Nc1ccc(C(=O)O)cc1 28.3%
O=C1/C(=C/Nc2ccc3c(c2)OCO3)CCc2ccccc21 27.2%
O=C1/C(=C\c2ccc3c(c2)OCO3)CCC/C1=C/c1ccc2c(c1)OCO2 1.07%
O=C1CCC/C1=C/Nc1ccc(Cl)cc1 -0.33%
CC(C)(C)NC(=O)Cn1c(=O)c(=O)n(Cc2ccccc2)c2ccc(Cl)cc21 -13.9%
NS(=O)(=O)c1ccc(NC(=S)N2CCN(c3ccc(Cl)c(Cl)c3)CC2)cc1 -1.39%
Cc1ccc(-n2ncc3c(NCc4cccnc4)ncnc32)cc1C -0.06%
CC(=O)Nc1ccc2c(COC(=O)CC3Sc4ccccc4NC3=O)cc(=O)oc2c1 (centres undefined) -2.31%
COCCN(C(=O)COC(=O)CCn1c(C)csc1=O)c1c(N)n(Cc2ccccc2)c(=O)[nH]c1=O 3.17%
COC(=O)[C@@H](N)Cc1ccc(O)cc1 1.26%
COC(=O)C(N)Cc1ccc(O)c(O)c1 (centres undefined) 21.5%
CC(NC(=O)Cn1cnnn1)C12CC3CC(CC(C3)C1)C2 (centres undefined) -1.37%
O=C(CCN1CCN(c2ccccc2)CC1)N/N=C/c1ccccc1O -5.36%
O=C(Cc1csc(N2CCOCC2)n1)N/N=C/c1ccccc1C(=O)O 6.57%
O=C(Cc1csc(N2CCOCC2)n1)N/N=C/c1ccc(Cl)cc1Cl -5.97%
COc1ccc(/C=N/NC(=O)CCN2CCN(c3ccccc3)CC2)c(OC)c1OC 8.69%
Cc1cccc(NC(=S)NCc2ccc(F)cc2)c1 -7.76%
Cc1nn(C)c(Cl)c1C(=O)NCC(=O)O -8.59%
CCN1CCCC1Cn1cnc2c([nH]c3cccc(Cl)c32)c1=O (centres undefined) 32.2%
Cc1ccc(S(=O)(=O)n2nc(OC(=O)c3ccco3)cc2N)cc1 7.76%
COc1ccc(OC)c(NC(=O)COC(=O)c2ccc(S(=O)(=O)N3CCCCC3)cc2)c1 -4.24%
COc1ccc(OCCCC(=O)OC(C)C(=O)Nc2ccc(S(N)(=O)=O)cc2)cc1 (centres undefined) 1.05%
CC1CCC(NC(=O)c2cc(Cl)nc3ccccc23)CC1 (centres undefined) -9.79%
Cc1noc(/C=C/c2ccco2)c1S(=O)(=O)N1CCC(C(=O)N2CCc3ccccc3C2)CC1 26.3%
Cc1noc(/C=C/c2ccco2)c1S(=O)(=O)N1CCC(C(=O)N2CCc3ccccc32)CC1 10.8%
CCOC(=O)c1c(C)[nH]c(C(=O)CSc2nnnn2-c2ccc(C)cc2)c1C -6.65%
CCOc1cc(C)c(Cl)cc1S(=O)(=O)N(CC)CC -2.91%
